Experimental data: PubChem BioAssay (NCI)
Compounds without any hit were thinned out: in the full panel of roughly 79,000, 15% have a hit. Calls of active or inactive are those of the source. Rule as the data show it: active = growth inhibition above about 70%; inactive = the rest.

Tests used:
[1] = NCI Yeast Anticancer Drug Screen. Data for the rad52 strain (AID 147);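 also: 0% = growth of vehicle-treated control cultures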; conditions: S. cerevisiae rad52 mutant growth inhibition, stronger effect = higher value
Summary of the method: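 Compounds are applied to a genetically defined yeast strain lacking normal DNA damage repair, and inhibition of growth is expressed relative to cultures given vehicle only.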

[2] = NCI Yeast Anticancer Drug Screen. Data for the wt1 strain (AID 149);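 also: 0% = growth of vehicle-treated wt1 cultures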; conditions: S. cerevisiae wt1 strain (SPY 50644) growth inhibition, stronger effect = higher value
Summary of the method: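 wt1 strain grown with compound or vehicle; inhibition taken from the growth difference.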

[3] = NCI Yeast Anticancer Drug Screen. Data for the rad50EPP+ strain (AID 151);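 also: 0% = growth of vehicle-treated control cultures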; conditions: S. cerevisiae rad50 mutant strain, stronger effect = higher value
Summary of the method: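 Compounds were applied to the rad50EPP+ yeast strain, which bears a defined DNA repair alteration, and growth inhibition was determined relative to vehicle-treated cultures.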

[4] = NCI Yeast Anticancer Drug Screen. Data for the mgt1 strain (AID 153); conditions: S. cerevisiae mgt1 mutant growth inhibition, stronger effect = higher value
Summary of the method: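 Strain: mgt1 yeast, one of a set carrying defined DNA damage repair or cell cycle control alterations. Compound-treated growth compared with vehicle.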

[5] = NCI Yeast Anticancer Drug Screen. Data for the rad50 strain (AID 155);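 also: 0% = growth of vehicle-only cultures of the same strain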; conditions: S. cerevisiae rad50 strain growth inhibition, stronger effect = higher value
Summary of the method: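 DNA repair mutant yeast, compound exposure, growth read-out; inhibition is taken relative to vehicle.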

[6] = NCI Yeast Anticancer Drug Screen. Data for the mec2-1 strain (AID 157); conditions: S. cerevisiae mec2-1 strain, stronger effect = higher value
Summary of the method: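 Strain: mec2-1 (DNA repair/cell cycle alteration). Compound exposure, then growth measured; inhibition expressed relative to vehicle.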

[7] = NCI Yeast Anticancer Drug Screen. Data for the rad14 strain (AID 159);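 also: 0% = growth of vehicle-treated control cultures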; conditions: S. cerevisiae rad14 strain growth inhibition, stronger effect = higher value
Summary of the method: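 DNA repair-defective yeast, compound-exposed; % growth inhibition derived by comparison with vehicle-treated controls.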

[8] = NCI Yeast Anticancer Drug Screen. Data for the sgs1 mgt1 strain (AID 161);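 also: 0% = growth of cultures given vehicle only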; conditions: S. cerevisiae sgs1 mgt1 strain, stronger effect = higher value
Summary of the method: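 Inhibition of yeast growth, normalised to vehicle-treated controls, is reported for a strain bearing genetic alterations in DNA damage repair.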

[9] = NCI Yeast Anticancer Drug Screen. Data for the CLN2oe strain (AID 163);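 also: 0% = growth of vehicle-only control cultures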; conditions: S. cerevisiae CLN2oe strain, stronger effect = higher value
Summary of the method: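 Growth of a genetically modified yeast strain is measured after compound exposure and compared with cultures given vehicle alone.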

[10] = NCI Yeast Anticancer Drug Screen. Data for the bub3 strain (AID 167); conditions: S. cerevisiae bub3 mutant strain, stronger effect = higher value
Summary of the method: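 In this screen, a yeast mutant lacking normal mitotic checkpoint function is challenged with compound. Relative growth versus vehicle gives the inhibition value.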

[11] = NCI Yeast Anticancer Drug Screen. Data for the mlh1 strain (AID 171);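 also: 0% = growth of vehicle-treated control cultures of the same strain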; conditions: S. cerevisiae mlh1 strain growth inhibition, stronger effect = higher value
Summary of the method: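 Growth of the mutant yeast strain after compound exposure, expressed as inhibition relative to vehicle-only controls.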

[12] = NCI Yeast Anticancer Drug Screen. Data for the sgs1 strain (AID 173);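 also: 0% = growth of vehicle-only control cultures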; conditions: S. cerevisiae sgs1 mutant, stronger effect = higher value
Summary of the method: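 Growth of a yeast strain bearing a defined genetic alteration is measured after compound treatment. Inhibition is expressed relative to vehicle-only controls.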

[13] = NCI Yeast Anticancer Drug Screen. Data for the mlh1 rad18 strain (AID 175); conditions: S. cerevisiae mlh1 rad18 strain growth inhibition, stronger effect = higher value
Summary of the method: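 Read-out is yeast growth inhibition, calculated against vehicle-only controls. The compound was applied to a strain engineered with DNA damage repair alterations.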

[14] = NCI Yeast Anticancer Drug Screen. Data for the rad18 strain (AID 177); conditions: S. cerevisiae rad18 mutant growth inhibition, stronger effect = higher value
Summary of the method: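 Growth of the mutant yeast strain after compound exposure, normalised to vehicle-only cultures.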

[15] = NCI Yeast Anticancer Drug Screen. Data for the cln2 rad14 strain (AID 165);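 also: 0% = growth equal to vehicle treated cultures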; conditions: S. cerevisiae cln2 rad14 strain, stronger effect = higher value
Summary of the method: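 Compounds are applied to the cln2 rad14 yeast strain, and growth is then compared with that of vehicle-treated cultures to give inhibition.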

[16] = NCI Yeast Anticancer Drug Screen. Data for the wt2 strain (AID 169);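 also: 0% = growth of vehicle-treated yeast cultures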; conditions: S. cerevisiae wt2 strain growth inhibition, stronger effect = higher value
Summary of the method: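 This strain belongs to a panel of yeast strains with defined genetic alterations in DNA damage repair or cell cycle control. Compounds are applied, and growth inhibition is measured against vehicle-treated cultures.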

[17] = at 5.0 µM (retest, dose inferred, filed as 0.5)
[18] = at 50.0 µM (retest, dose inferred, filed as 5.0)

Measured: growth inhibition

COc1ccc2nc3cccc([N+](=O)[O-])c3c(NCCNCCO)c2c1
inactive: [1]; at 1.2 µM 69% | [2]; at 1.2 µM -3% | [2]; at 3.7 µM 3% | [2]; at 11.0 µM 20% | [2]; at 33.0 µM 49% | [3]; at 1.2 µM 2% | [3]; at 3.7 µM 18% | [3]; at 11.0 µM 61% | [4]; at 1.2 µM -2% | [4]; at 3.7 µM 1% | [4]; at 11.0 µM 23% | [4]; at 33.0 µM 69% | [5]; at 1.2 µM 41% | [5]; [17] 36% | [6]; at 1.2 µM 17% | [6]; [17] 1% | [9]; at 1.2 µM -5% | [9]; at 3.7 µM -8% | [9]; at 11.0 µM -5% | [9]; at 33.0 µM 32% | [10]; at 1.2 µM -11% | [10]; at 3.7 µM -17% | [10]; [17] -31% | [10]; at 11.0 µM -11% | [10]; at 33.0 µM 36% | [10]; at 50.0 µM 67.7% | [11]; at 1.2 µM 1% | [11]; at 3.7 µM 21% | [11]; at 11.0 µM 50% | [13]; [17] 67%
active: [1]; at 3.7 µM 90% | [1]; at 11.0 µM 95% | [1]; at 33.0 µM 96% | [1]; at 100.0 µM 96% | [2]; at 100.0 µM 70% | [3]; at 33.0 µM 92% | [3]; at 100.0 µM 96% | [4]; at 100.0 µM 75% | [5]; at 3.7 µM 81% | [5]; at 11.0 µM 93% | [5]; at 33.0 µM 94% | [5]; [18] 98% | [5]; at 50.0 µM 85% | [5]; at 100.0 µM 95% | [6]; at 3.7 µM 75% | [6]; at 11.0 µM 95% | [6]; at 33.0 µM 96% | [6]; [18] 96% | [6]; at 50.0 µM 89.3% | [6]; at 100.0 µM 97% | [7]; at 1.2 µM 90% | [7]; at 3.7 µM 97% | [7]; at 11.0 µM 99% | [7]; at 33.0 µM 99% | [7]; at 100.0 µM 98% | [8]; [17] 78% | [8]; [18] 94% | [8]; at 50.0 µM 78.2% | [9]; at 100.0 µM 90% | [10]; [18] 90% | [10]; at 100.0 µM 96% | [11]; at 33.0 µM 80% | [11]; at 100.0 µM 88% | [12]; at 1.2 µM 80% | [12]; at 3.7 µM 89% | [12]; at 11.0 µM 93% | [12]; at 33.0 µM 95% | [12]; at 100.0 µM 95% | [13]; [18] 98% | [13]; at 50.0 µM 78.2% | [14]; at 1.2 µM 95% | [14]; at 3.7 µM 96% | [14]; at 11.0 µM 96% | [14]; at 33.0 µM 95% | [14]; at 100.0 µM 95%

CC(=O)/C(=C\c1ccc(Cl)c(Cl)c1)C(=O)C(C)CN(C)C (stereo not drawn)
inactive: [1]; at 1.2 µM 19% | [1]; at 3.7 µM 21% | [1]; at 11.0 µM 33% | [1]; at 33.0 µM 52% | [2]; at 1.2 µM -12% | [2]; at 3.7 µM -13% | [2]; at 11.0 µM -12% | [2]; at 33.0 µM 10% | [3]; at 1.2 µM 7% | [3]; at 3.7 µM 7% | [3]; at 11.0 µM 3% | [3]; at 33.0 µM 37% | [4]; at 1.2 µM 6% | [4]; at 3.7 µM -2% | [4]; at 11.0 µM 10% | [4]; at 33.0 µM 46% | [5]; at 1.2 µM 26% | [5]; at 3.7 µM 22% | [5]; [17] 14% | [5]; at 11.0 µM 18% | [5]; at 33.0 µM 62% | [5]; [18] 36% | [5]; at 50.0 µM 64.4% | [6]; at 1.2 µM 19% | [6]; at 3.7 µM 29% | [6]; [17] 9% | [6]; at 11.0 µM 38% | [6]; at 33.0 µM 51% | [7]; at 1.2 µM -3% | [7]; at 3.7 µM 2% | [7]; at 11.0 µM -8% | [7]; at 33.0 µM 22% | [8]; [17] -8% | [9]; at 1.2 µM 8% | [9]; at 3.7 µM -2% | [9]; at 11.0 µM 17% | [9]; at 33.0 µM 44% | [15]; [17] -1% | [10]; at 1.2 µM 7% | [10]; at 3.7 µM -1% | [10]; [17] 12% | [10]; at 11.0 µM 11% | [10]; at 33.0 µM 53% | [16]; at 1.2 µM -12% | [16]; at 3.7 µM -6% | [16]; at 11.0 µM -1% | [12]; at 1.2 µM 40% | [12]; at 3.7 µM 48% | [12]; at 11.0 µM 64% | [13]; [17] 16% | [14]; at 1.2 µM 26% | [14]; at 3.7 µM 30% | [14]; at 11.0 µM 55%
active: [1]; at 100.0 µM 91% | [2]; at 100.0 µM 90% | [3]; at 100.0 µM 90% | [4]; at 100.0 µM 93% | [5]; at 100.0 µM 91% | [6]; [18] 76% | [6]; at 50.0 µM 87.5% | [6]; at 100.0 µM 93% | [7]; at 100.0 µM 92% | [8]; [18] 97% | [8]; at 50.0 µM 85.7% | [9]; at 100.0 µM 81% | [15]; [18] 93% | [15]; at 50.0 µM 81.2% | [10]; [18] 96% | [10]; at 50.0 µM 82.8% | [10]; at 100.0 µM 93% | [16]; at 33.0 µM 88% | [16]; at 100.0 µM 98% | [12]; at 33.0 µM 76% | [12]; at 100.0 µM 97% | [13]; [18] 97% | [13]; at 50.0 µM 90.3% | [14]; at 33.0 µM 82% | [14]; at 100.0 µM 93%

CCN(CC)C(=S)SC(=S)N(CC)CC
inactive: [1]; at 1.2 µM -33% | [1]; at 3.7 µM -17% | [1]; at 11.0 µM 27% | [2]; at 1.2 µM -25% | [2]; at 3.7 µM -16% | [2]; at 11.0 µM 28% | [3]; at 1.2 µM -1% | [3]; at 3.7 µM 7% | [3]; at 11.0 µM 37% | [4]; at 1.2 µM -42% | [4]; at 3.7 µM -43% | [4]; at 11.0 µM 16% | [5]; at 1.2 µM -15% | [5]; at 3.7 µM 15% | [5]; [17] 10% | [5]; at 11.0 µM 29% | [5]; [18] 46% | [6]; at 1.2 µM -34% | [6]; at 3.7 µM -10%
active: [1]; at 33.0 µM 96% | [1]; at 100.0 µM 98% | [2]; at 33.0 µM 92% | [2]; at 100.0 µM 99% | [3]; at 33.0 µM 91% | [3]; at 100.0 µM 99% | [4]; at 33.0 µM 95% | [4]; at 100.0 µM 98% | [5]; at 33.0 µM 79% | [5]; at 50.0 µM 90% | [5]; at 100.0 µM 97%
